FMDV inh: antivirals against foot and mouth disease virus; FMDV antiviral cell-based qHTS; Potency, µM (top dose mostly 57.9 µM), most hits filed as inhibitors; hit rate 1.2% among 410,000; calls by dose curve; tested in HEK293T cells; note: read-out not given here; nearly all actives have a fitted effect of over 45% in size
MARV entry inh: blocks Marburg virus binding to or entry into cells; hit rate 1.8% among 300,000; Marburg virus pseudotyped entry inhibition, cell reporter; Potency, µM (highest dose often 37.8 µM), hits mostly inhibitors; calls by dose curve; tested in HEK293 cells
HCMV inh: inhibitors of human cytomegalovirus | HFF cells, HCMV-luciferase reporter, 72 h; hits give low values | activity change, negative = inhibition, % at 57.5 µM | hit rate 4.5% among 410,000 | AID 1259415; in the data active = activity change below about -60%; inconclusive = no clear call, values can overlap the other calls; inactive = above about -39%
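Steps: HFFs plated, 16 h 37C; compounds added; HCMV-luciferase added to MOI 1 PFU/cell; 72 h 37C; OneGlo reagent, 5 min room temperature; luminescence read, normalized to controls.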
Lassa entry inh: Lassa virus entry inhibition; Lassa virus pseudotype entry inhibition, cell reporter; Potency, µM (highest dose often 37.9 µM), hits mostly inhibitors; hit rate 1.2% among 300,000; calls by dose curve; tested in HEK293 cells; note: nearly all actives have a fitted effect of over 50% in size
HCV inhibitor: blocks hepatitis C virus; Huh7.5.1 HCVcc-Cre infection, luciferase reporter, 44 h; Potency, µM (doses to about 41.8 µM), usual class: inhibitors; hit rate 3.4% among 340,000; AID 651820; active = well fitted inhibition curve with a large enough effect; inconclusive = small, poorly fitted or top-dose-only effect, or another doubt; inactive = no such curve, though single readings can be large or run the other way
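A cell-based infection assay in which seeded cells (1,000 per well) receive test compound after 4 h, are inoculated with HCVcc-Cre at approximately 0.5 moi, and are incubated 44 h before luminescence detection.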
A number is an active result; - = inactive; ? = inconclusive; . = not tested or not shown; ! = not confirmed by another sample. This is a sample that favours compounds with a hit; in the whole collection about 7.9% have one here.

SMILES	FMDV inh	MARV entry inh	HCMV inh	Lassa entry inh	HCV inhibitor
Cc1ccc2c(c1)/C(=C/c1ccccc1C)C(=O)N2	-	11.2µM	-	?	-
COc1ccccc1CNC(=O)Cc1csc2nc(-c3ccccc3)cn12	-	.	-	-	.
c1cc(CNc2ccc3c(c2)OCO3)ccn1	-	-	-	-	-
COc1ccccc1-c1cc(C(=O)N2CCc3ccccc3C2)c2ccccc2n1	.	-	.	.	.
Cc1cccc(CNCCn2cc(C(=O)Nc3ccccc3)nn2)c1	-	.	.	.	.
COc1cc(OC)cc(C(=O)Nc2nc(-c3nnn(-c4ccc(F)c(Cl)c4)c3C)ns2)c1	-	.	-94	-	.
Cc1ccc2cc(CN(Cc3ccco3)C(=O)c3cccs3)c(=O)[nH]c2c1	-	1.26µM	-	?	?
C=CC[C@@H](CC(=O)N(CCO)Cc1ccccc1)C(=O)N[C@H](COC(=O)[C@@H](CC=C)Cc1ccc(F)cc1)c1ccccc1	?	.	-	.	11.2µM
O=C1c2ccc(Oc3cccc([N+](=O)[O-])c3)cc2C(=O)N1c1ccccn1	-	.	-	.	-
COc1ccc(CNC(=O)c2cc3cc(C)ccc3n2C)cc1	-	?	-78.6	?	.
CCCNC(=O)c1ccc2c(=O)c(O)c(-c3ccc(Cl)c([N+](=O)[O-])c3)[nH]c2c1	-	.	-	.	5.01µM
O=[N+]([O-])c1ccc2c3n([n+]([O-])c2c1)CCN=C3c1ccc(Cl)cc1	-	.	-	.	?
COCC(C)N=C1NN=C(c2ccc(NC(C)=O)cc2)CS1 (stereo unspecified)	-	-	?	-	-
COC(=O)[C@H]1[C@H](C)[C@@]2(O)c3ccccc3N(C)[C@@]1(C)[C@H]2O	.	-	.	.	.
CC1(C(=O)NS(=O)(=O)c2cccs2)CCN1C(=O)Cc1ccc(Cl)cc1Cl (stereo unspecified)	-	.	-	.	.
CCNc1nc(NC(C)(C)C)nc(N2CCCC2)n1	-	3.2µM	-	?	?
CCOc1cc2nc(-c3ccc(OC)c(OC)c3)nc(N3CCOCC3)c2cc1OC	?	2.5µM	-	?	?
Cc1ccc(Cn2ccn(CC(=O)Nc3c(C)cc(C)cc3C)c(=O)c2=O)cc1	-	.	-	-	.
Cc1c(Cl)cccc1NC(=O)CCCCCN1C(=O)CCC1=O	-	-	-	-	-
O=C(NCc1ccc(F)cc1)c1cc(-c2ccncc2)nc2ccccc12	-	-	-	-	-
CCN(CC)S(=O)(=O)c1cccc(C(=O)Nc2nc3cc4c(cc3s2)OCCO4)c1	12.6µM	18.3µM	-98.3	?	2.24µM
Cc1ccc(C)c2c1cc(C)c1nnc(SCc3ccccn3)n12	-	-	-	-	-
COc1ccc(Cl)cc1NC(=O)CSC1=NN2CCCC(=O)N=C2S1	?	?	-71	-	?
Cc1cccc(NC(=O)c2ccc(N(C)C3CCCCC3)c([N+](=O)[O-])c2)n1	?	?	?	?	14µM
Cc1csc(SCC(=O)N2CCCC2)n1	-	-	-71	-	-
SMILES	FMDV inh	MARV entry inh	HCMV inh	Lassa entry inh	HCV inhibitor
CC1CN(C(=O)c2ccc(CNS(=O)(=O)c3cccc(C(F)(F)F)c3)cc2)CC(C)O1 (stereo unspecified)	-	12.6µM	-	-	?
CCCN1C(C(=O)c2ccccc2)=C(OC(=O)c2ccc(F)cc2)c2ccccc2S1(=O)=O	-	-	-90	-	.
Cc1ccc(-c2nc3c(c(=O)[nH]c(=O)n3CC(C)C)n2CC(C)C)cc1[N+](=O)[O-]	-	?	-62	?	?
CS(=O)(=O)N1CCN(c2ccccc2NC(=O)c2ccc(-c3ccc(Br)cc3)o2)CC1	-	-	-	-	6.31µM
CN(Cc1ccccc1)C(=O)c1ccc(NC(=O)Cc2ccc(NC(=O)C3CCCN(S(=O)(=O)c4cccc([N+](=O)[O-])c4)C3)cc2)cc1 (stereo unspecified)	-	.	-	.	12.6µM
C/C(=N/NC(=O)c1ccncc1)c1ccc(NC(=O)c2ccc(Cl)cc2Cl)cc1	-	?	-	-	-
CCC(c1nnnn1Cc1ccc(F)cc1)N1CCN(C2CCCCC2)CC1 (stereo unspecified)	?	13µM	-	?	-
COc1ccc(-c2cc(-c3ccccc3)nc(N3CCCC3)n2)cc1OC	-	-	-	-	3.5µM
Cc1cc(=O)oc2ccc(OCC(=O)N(Cc3ccc(F)cc3)Cc3ccco3)cc12	20µM	?	-	-	3.2µM
O=c1[nH]n(-c2ccc(F)cc2)c2ncccc12	-	-	-	-	-
O=C(c1ccc2c(c1)OCCO2)C1CCN(C(=O)c2ccc(F)c(F)c2)CC1	-	-	-68	-	?
S=C(NCCCc1ccccc1)Nc1ccccc1Cl	-	-	-60	-	-
COc1ccc(NS(=O)(=O)c2cc(NC(=O)CCSc3ccccc3)ccc2OC)cc1	-	?	-	?	?
CN(C)S(=O)(=O)c1ccc2c(c1)N(CC(=O)N1CCC(C(N)=O)CC1)CCS2	-	.	-	-	.
O=C(NC(=S)Nc1nc(-c2ccc([N+](=O)[O-])cc2)cs1)c1ccco1	-	-	-83.7	-	-
CC(OC(=O)c1ccco1)C(=O)Nc1nc(-c2ccccc2)cs1 (stereo unspecified)	-	11.2µM	-	10µM	?
O=C(CCN1CCN(c2ccccc2)CC1)NNC(=O)Cc1ccc(Br)cc1	-	?	-	-	-
COc1ccc(/C=C2\SC(=S)N(CCC(=O)N(CCO)Cc3ccccc3)C2=O)cc1OC	?	.	-98.8	.	?
NC(=O)c1ccsc1NC(=O)COC(=O)Cc1ccccc1	?	.	-	.	-
COc1cccc(-c2ccc3ncnc(NCCN4CCOCC4)c3c2)c1	-	.	.	.	.
COc1ccccc1NC(=O)CSc1oc(-c2ccc(F)cc2)nc1S(=O)(=O)c1ccc(Br)cc1	-	-	-	-	.
CC1CCCC(C)N1C(=O)CNCc1ccc2c(c1)OCO2 (stereo unspecified)	-	.	-	.	-
O=C(Cn1cncn1)N1CCOc2ccc(CN3CCN(c4ccccc4)CC3)cc2C1	-	.	.	.	.
COC(=O)CC(=O)O[C@H]1C=C[C@@H](NC(=O)OC(C)(C)C)C1	-	.	-	.	31.6µM
CC(C)n1cnnc1SCC(=O)Nc1cccc(S(=O)(=O)N(C)c2ccccc2)c1	-	.	-	.	?
COCCCNCCCCSc1ccc(Cl)cc1	-	?	-	?	12.6µM
O=C(c1ccc(Cl)s1)N1CCN(c2nc3ccccc3s2)CC1	?	-	-	.	-
CN(c1ccccc1)S(=O)(=O)c1cccc(NC(=O)Cc2n[nH]c(=O)c3ccccc23)c1	?	.	?	.	10µM
NNc1nc(-c2ccccc2)cc(-c2ccccc2O)n1	-	?	-	-	?

Compound activity: PubChem, National Center for Advancing Translational Sciences (NCATS)
